According to PubChem BioAssay (NCI):
Compounds without any hit were thinned out: in the full panel of roughly 83,000, 20% have a hit.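 The endpoint reported here, percent growth, reads 100 for growth as untreated, 0 for no net growth and -100 for all cells dead.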 Unmarked numbers belong to inactive results. Activity calls are given as the source filed them. How the source made its calls: active means growth percent below 10; inactive means the rest.

tested on: HL-60(TB) leukemia; experiment: NCI-60 one-dose screen, 48 h (100 = growth as untreated, 0 = no growth, -100 = all killed); details: 10 µM unless noted

SMILES | growth
Cc1cccc2c(N)c3ccccc3nc12 | 9.2% (active)
CSC1=NCCCC1 | 99.8%
Nc1nccc(=S)[nH]1 | 79.9%
CCCOCc1cn[nH]n1 | 105%
Cc1ccc(S(=O)(=O)N2CCc3ccc(O)c4c3C2CCc2ccccc2-4)cc1 (stereo not given) | 91.3%
C/C(Cc1ccccc1)=N\O | 13.8%
NC(=O)c1cccc(N2Cc3ccccc3OC3=C2C(=O)c2c(O)ccc(O)c2C3=O)c1 | -46.3% (active)
O=C1/C(=C/c2ccc(F)cc2)CN(Cc2cn(CCNc3ccnc4cc(Cl)ccc34)nn2)C/C1=C\c1ccc(F)cc1 | -27.6% (active)
C=C(C)[C@@H]1C/C=C(/C=O)CC[C@@H]2O[C@@]2(C)CC/C=C(\C)CC1 | 162%
COc1cc2nc(-c3ccc(C(F)(F)F)cc3)cc(OCCCN3CCOCC3)c2cc1OC | 32.5%
Cc1ccc2nc(N)nnc2c1 | 125%
C/C(=C\c1ccc2ccccc2c1)[N+](=O)[O-] | -25.7% (active)
COc1cccc(/C=C2\COc3ccc(O)cc3C2=O)c1OC | -14.5% (active)
O=Nc1ccc2ccccc2c1O | 74.3%
CC(Sc1nc2sc3c(c2c(=O)n1-c1ccc(Cl)cc1)CCCC3)C(=O)Nc1nc(-c2ccc(Br)cc2)cs1 (stereo not given) | 98.6%
Nc1nnc(C(=O)c2cnc3n(c2=O)CCCCC3)s1 | 110%
COc1cc(/C=C2\CN(C(=O)CCN3CCC(=NO)CC3)C/C(=C\c3cc(OC)c(OC)c(OC)c3)C2=O)cc(OC)c1OC | -27.9% (active)
CN1c2ccccc2S(=O)(=O)n2c(SCC(=O)Nc3nc4ccc(F)cc4s3)nnc21 | 105%
CN1CCN(CC(=O)N2c3cccc4cccc(c34)N(C(=O)CN3CCN(C)CC3)C2c2cn(-c3ccccc3)nc2-c2cccc([N+](=O)[O-])c2)CC1 | -60% (active)
C=C(C)[C@@H]1CC[C@]2(CO)CC[C@]3(C)[C@H](CC[C@@H]4[C@@]5(C)CCC(NCCc6ccc(O)cc6)C(C)(C)[C@@H]5CC[C@]43C)[C@@H]12 (stereo not given in full) | -50.4% (active)

SMILES | growth
COc1ccc(-c2nc(-c3ccccc3)c(-c3ccccc3)[nH]2)cc1OC1CCCCC1 | 97.6%
C[C@@H](O)[C@H]1C(=O)N2C(C(=O)O)=C(SC3CN[C@H](C(=O)N(C)C)C3)[C@H](C)[C@H]12 (stereo not given in full) | 87%
O=C1C(Nc2ccc(Cl)cc2)=C(I)C(=O)c2ncccc21 | -45.8% (active)
CN(C)CCCN=c1cc2c(=O)n(CCCN(C)C)c(=O)c3c(NCCCN(C)C)cc4c(O)n(CCCN(C)C)c(=O)c1c4c3-2 | 61.2%
COc1ccc(-c2nc3ncccn3c2-c2nc3ccc(Br)cc3[nH]2)cc1 | 81.3%
COc1ccc(-c2ncnc3c2ncn3CC#CCCl)cc1 | 48.8%
CCOC(=O)c1sc(NC(=O)CN2CCC(Cc3ccccc3)CC2)nc1C | 92%
C/C=C(\C)C(=O)NC1=CC[C@@]2(C)C(=CCC3C2CC[C@@]2(C)C3CC[C@@H]2C(C)N(C)C)C1=O (stereo not given in full) | 8.53% (active)
c1ccc(-c2n[nH]c(-c3ccccn3)n2)nc1 | 105%
CN(C)CCCC(=O)Nc1ccc(Cn2nnc3c2C(=O)c2nnn(Cc4ccc(NC(=O)CCCN(C)C)cc4)c2C3=O)cc1 | 8.78% (active)
CCOC(=O)c1c(NC(=O)c2cccc(C(F)(F)F)c2)sc2c(CN(C)C)c(O)ccc12 | 16.3%
Clc1ccc2c(c1)C[C@H]1C[C@@H](c3cccs3)N2O1 | 107%
C[C@]12CC[C@@H]3c4ccc(O)c([N+](=O)[O-])c4CC[C@H]3[C@@H]1CC[C@@H]2NS(=O)(=O)c1cccc(Br)c1 | -5.66% (active)
Nc1ncn(C2OC(CO)C(O)C2O)c(=O)n1 (stereo not given) | -44.6% (active)
Cc1c(C(N)=O)sc2ncn(CC(=O)Nc3ccc(Cl)cc3)c(=O)c12 | 110%
CCOC(=O)Nc1ccc2nc(-c3cscn3)[nH]c2c1 | 18.7%
COc1cc2ncnc(-n3ncc4cc(NC(=O)Nc5ccc(Cl)c(C)c5)ccc43)c2cc1OC | 114%
c1ccc(-c2[nH]c3ccccc3c2-c2ccccc2)cc1 | 78.7%
Cn1cc(-c2noc(-c3cn(C)c4ncc(Br)cc34)n2)c2cc(Cl)ccc21 | 102%
COC1OC(C(COC(C)=O)OC(C)=O)C(OC(C)=O)C(OC(C)=O)C1OC(C)=O (stereo not given) | 132%
